# “And” between values parts separate entries of the source, which are not always exact repeats. Identical values can stand only once. Out of some 5,500 compounds screened, about 2,000 (36%) were called active. About 18% were inconclusive and are not listed. This is one part of the list. Values without a mark were called inactive. Cut-off read from the data, not from the text of the source: active = normalized growth mostly below about 0.91 (no sharp cut-off); inconclusive = no clear call, values can overlap the other calls; inactive = mostly above about 0.92.
# Assay: chemical genetic growth profiling, strain panel (AID 1159580);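 note: tested at 20 µM; growth read once vehicle control cultures reached saturation at 30 °C; 1 = growth at the plate median or of vehicle wells; lower values mean less growth of the strain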
# Conditions: growth OD
compound,measurement,setting,value
NCCc1ccc(O)cc1,normalized growth,"S. cerevisiae deletion strains, locus YJR075W, strain HOC1, active compounds read low",1.01
same,normalized growth,"S. cerevisiae deletion strains, locus YKL009W, strain mrt4, active compounds read low",0.992
same,normalized growth,"S. cerevisiae deletion strains, locus YKL068W, active compounds read low",0.994
same,normalized growth,"S. cerevisiae deletion strains, locus YKL085W, strain MDH1 (second series), active compounds read low",0.996
same,normalized growth,"S. cerevisiae deletion strains, locus YKL085W, strain MDH1, active compounds read low",0.996
same,normalized growth,"S. cerevisiae deletion strains, locus YKL160W, strain elf1, active compounds read low",1.01
same,normalized growth,"S. cerevisiae deletion strains, locus YKL190W, strain CNB1, active compounds read low",1.01
same,normalized growth,"S. cerevisiae deletion strains, locus YKR001C, strain vps1, active compounds read low",0.978
same,normalized growth,"S. cerevisiae deletion strains, locus YKR026C, strain gcn3, active compounds read low",0.972
same,normalized growth,"S. cerevisiae deletion strains, locus YKR091W, strain srl3, active compounds read low",0.986
same,normalized growth,"S. cerevisiae deletion strains, locus YLL001W, strain dnm1, active compounds read low",0.982
same,normalized growth,"S. cerevisiae deletion strains, locus YLL026W, active compounds read low",0.985
same,normalized growth,"S. cerevisiae deletion strains, locus YLL041C, strain sdh2, active compounds read low",0.978
same,normalized growth,"S. cerevisiae deletion strains, locus YLR027C, strain aat2, active compounds read low",0.984
same,normalized growth,"S. cerevisiae deletion strains, locus YLR039C, strain RIC1, active compounds read low",1.02
same,normalized growth,"S. cerevisiae deletion strains, locus YLR058C, strain SHM2, active compounds read low",1.01
same,normalized growth,"S. cerevisiae deletion strains, locus YLR102C, strain apc9, active compounds read low",0.999
same,normalized growth,"S. cerevisiae deletion strains, locus YLR113W, strain HOG1, active compounds read low",0.973
same,normalized growth,"S. cerevisiae deletion strains, locus YLR221C, strain rsa3, active compounds read low",0.951
same,normalized growth,"S. cerevisiae deletion strains, locus YLR258W, strain gsy2, active compounds read low",0.985
same,normalized growth,"S. cerevisiae deletion strains, locus YLR262C, strain YPT6 (second series), active compounds read low",0.976
same,normalized growth,"S. cerevisiae deletion strains, locus YLR262C, strain YPT6, active compounds read low",1.02
same,normalized growth,"S. cerevisiae deletion strains, locus YLR268W, strain sec22, active compounds read low",0.993
same,normalized growth,"S. cerevisiae deletion strains, locus YLR320W, strain mms22, active compounds read low",0.962
same,normalized growth,"S. cerevisiae deletion strains, locus YLR330W, strain CHS5, active compounds read low",1.01
same,normalized growth,"S. cerevisiae deletion strains, locus YLR342W, strain FKS1 (second series), active compounds read low",1
same,normalized growth,"S. cerevisiae deletion strains, locus YLR342W, strain FKS1, active compounds read low",0.98
same,normalized growth,"S. cerevisiae deletion strains, locus YLR357W, strain rsc2, active compounds read low",0.956
same,normalized growth,"S. cerevisiae deletion strains, locus YLR370C, strain arc18, active compounds read low",0.984
same,normalized growth,"S. cerevisiae deletion strains, locus YLR371W, strain rom2, active compounds read low",0.981
same,normalized growth,"S. cerevisiae deletion strains, locus YLR384C, strain iki3, active compounds read low",0.958
same,normalized growth,"S. cerevisiae deletion strains, locus YLR418C, strain cdc73, active compounds read low",1.02
same,normalized growth,"S. cerevisiae deletion strains, locus YML016C, strain PPZ1, active compounds read low",1
same,normalized growth,"S. cerevisiae deletion strains, locus YML032C, strain rad52, active compounds read low",1.02
same,normalized growth,"S. cerevisiae deletion strains, locus YML120C, strain ndi1, active compounds read low",0.994
same,normalized growth,"S. cerevisiae deletion strains, locus YML124C, strain tub3, active compounds read low",1
same,normalized growth,"S. cerevisiae deletion strains, locus YMR058W, strain fet3, active compounds read low",0.973
same,normalized growth,"S. cerevisiae deletion strains, locus YMR078C, strain ctf18, active compounds read low",0.99
same,normalized growth,"S. cerevisiae deletion strains, locus YMR125W, strain sto1, active compounds read low",0.989
same,normalized growth,"S. cerevisiae deletion strains, locus YMR129W, active compounds read low",0.973
same,normalized growth,"S. cerevisiae deletion strains, locus YMR205C, strain PFK2, active compounds read low",1.01
same,normalized growth,"S. cerevisiae deletion strains, locus YMR223W, strain ubp8, active compounds read low",1.01
same,normalized growth,"S. cerevisiae deletion strains, locus YMR231W, strain pep5, active compounds read low",0.97
same,normalized growth,"S. cerevisiae deletion strains, locus YMR263W, strain SAP30, active compounds read low",1.01 and 1
same,normalized growth,"S. cerevisiae deletion strains, locus YMR307W, strain GAS1, active compounds read low",0.979 and 1.01
same,normalized growth,"S. cerevisiae deletion strains, locus YNL067W, strain RPL9B, active compounds read low",1.01
same,normalized growth,"S. cerevisiae deletion strains, locus YNL071W, strain lat1, active compounds read low",0.989
same,normalized growth,"S. cerevisiae deletion strains, locus YNL153C, strain GIM3, active compounds read low",1.01 and 1.04
same,normalized growth,"S. cerevisiae deletion strains, locus YNL175C, strain NOP13, active compounds read low",1.03
same,normalized growth,"S. cerevisiae deletion strains, locus YNL183C, strain NPR1, active compounds read low",0.953
same,normalized growth,"S. cerevisiae deletion strains, locus YNL197C, strain WHI3, active compounds read low",1
same,normalized growth,"S. cerevisiae deletion strains, locus YNL209W, strain ssb2, active compounds read low",1
same,normalized growth,"S. cerevisiae deletion strains, locus YNL224C, strain SQS1, active compounds read low",1
same,normalized growth,"S. cerevisiae deletion strains, locus YNL233W, strain BNI4, active compounds read low",1
same,normalized growth,"S. cerevisiae deletion strains, locus YNL248C, strain rpa49, active compounds read low",0.856 (active)
same,normalized growth,"S. cerevisiae deletion strains, locus YNL250W, strain rad50, active compounds read low",0.995
same,normalized growth,"S. cerevisiae deletion strains, locus YNL271C, strain bni1, active compounds read low",0.993
same,normalized growth,"S. cerevisiae deletion strains, locus YNL298W, strain CLA4, active compounds read low",1
same,normalized growth,"S. cerevisiae deletion strains, locus YNL307C, strain MCK1, active compounds read low",1.02
same,normalized growth,"S. cerevisiae deletion strains, locus YNL322C, strain KRE1 (second series), active compounds read low",0.992
same,normalized growth,"S. cerevisiae deletion strains, locus YNL322C, strain KRE1, active compounds read low",1 and 0.993
same,normalized growth,"S. cerevisiae deletion strains, locus YNR049C, strain mso1, active compounds read low",0.98
same,normalized growth,"S. cerevisiae deletion strains, locus YNR052C, strain pop2, active compounds read low",0.988
same,normalized growth,"S. cerevisiae deletion strains, locus YOL012C, strain htz1",0.829
same,normalized growth,"S. cerevisiae deletion strains, locus YOL147C, strain pex11, active compounds read low",1
same,normalized growth,"S. cerevisiae deletion strains, locus YOR001W, strain rrp6, active compounds read low",0.927
same,normalized growth,"S. cerevisiae deletion strains, locus YOR061W, strain CKA2, active compounds read low",1.01
same,normalized growth,"S. cerevisiae deletion strains, locus YOR069W, strain VPS5, active compounds read low",1
same,normalized growth,"S. cerevisiae deletion strains, locus YOR070C, strain gyp1, active compounds read low",0.963
same,normalized growth,"S. cerevisiae deletion strains, locus YOR080W, strain dia2, active compounds read low",0.968
same,normalized growth,"S. cerevisiae deletion strains, locus YOR083W, strain WHI5 (second series), active compounds read low",1.03
same,normalized growth,"S. cerevisiae deletion strains, locus YOR083W, strain WHI5, active compounds read low",1.01
same,normalized growth,"S. cerevisiae deletion strains, locus YOR106W, strain vam3, active compounds read low",1.02
same,normalized growth,"S. cerevisiae deletion strains, locus YOR136W, strain idh2, active compounds read low",0.996
same,normalized growth,"S. cerevisiae deletion strains, locus YOR144C, strain elg1, active compounds read low",0.992
same,normalized growth,"S. cerevisiae deletion strains, locus YOR184W, strain ser1, active compounds read low",1
same,normalized growth,"S. cerevisiae deletion strains, locus YOR231W, strain MKK1, active compounds read low",0.963
same,normalized growth,"S. cerevisiae deletion strains, locus YOR265W, strain rbl2, active compounds read low",1
same,normalized growth,"S. cerevisiae deletion strains, locus YOR270C, strain vph1, active compounds read low",0.964
same,normalized growth,"S. cerevisiae deletion strains, locus YOR290C, strain snf2, active compounds read low",1
same,normalized growth,"S. cerevisiae deletion strains, locus YOR316C, strain cot1, active compounds read low",1
same,normalized growth,"S. cerevisiae deletion strains, locus YPL051W, strain arl3, active compounds read low",0.987
same,normalized growth,"S. cerevisiae deletion strains, locus YPL055C, strain LGE1, active compounds read low",1.01
same,normalized growth,"S. cerevisiae deletion strains, locus YPL078C, strain atp4, active compounds read low",0.997
same,normalized growth,"S. cerevisiae deletion strains, locus YPL106C, strain sse1, active compounds read low",0.987
same,normalized growth,"S. cerevisiae deletion strains, locus YPL240C, strain hsp82, active compounds read low",0.976
same,normalized growth,"S. cerevisiae deletion strains, locus YPL241C, strain CIN2, active compounds read low",1.01 and 1
same,normalized growth,"S. cerevisiae deletion strains, locus YPL256C, strain CLN2, active compounds read low",0.953
same,normalized growth,"S. cerevisiae deletion strains, locus YPR119W, strain clb2, active compounds read low",0.992
same,normalized growth,"S. cerevisiae deletion strains, locus YPR141C, strain kar3, active compounds read low",0.996
same,normalized growth,"S. cerevisiae deletion strains, locus YPR163C, strain tif3, active compounds read low",1.01
same,normalized growth,"S. cerevisiae deletion strains, locus YPR167C, strain met16, active compounds read low",1.01
same,normalized growth,"S. cerevisiae deletion strains, strain wtn01, active compounds read low",0.984
same,normalized growth,"S. cerevisiae strains, strain wild type, active compounds read low",1

# Source: PubChem BioAssay AID1159580 (chemical genetic matrix, 2015)
